S aureus QS inh: S. aureus quorum sensing inhibition. 0.3% of 24,000 active. S. aureus RN6390 RNAIII-GFP reporter, AIP-induced, flow cytometry 3 h. inhibition, % at 2 µM;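 active = share of bacteria positive for the green fluorescent reporter and its mean brightness both inhibited by 50% or more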
26S disassembly: blocks ATP-dependent breakdown of the yeast 26S proteasome. anti-FLAG beads, GFP-proteasome disassembly, flow cytometry. inhibition of disassembly, % (concentration not given with the values). 0.2% of 24,000 active. AID 751;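 active = inhibition of disassembly above about 33%, limit read from the data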;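 also: higher percent means more bead fluorescence retained so stronger block of disassembly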
Of the large screens only hits and unclear results are named; the others gave an inactive call. Sampled rows, rich in hits. Any-hit rate of the full collection: about 0.44%.

Cc1ccc(C)c(Cn2c(=O)c3c(nc4n3CCN4Cc3ccco3)n(C)c2=O)c1	none
CCOc1ccc2nc(SCc3ccc(C(=O)OC)o3)[nH]c2c1	none
OC(CN1CCN(c2ccccc2)CC1)c1ccc2c(c1)CCN2 (stereo unspecified)	none
Cc1ccc(S(=O)(=O)c2c(C)nn(C(C)(C)C)c2OC(=O)C(C)(C)C)cc1	none
CCOC(=O)c1cccc(NC(=O)C(NS(=O)(=O)c2ccc3c(c2)CCN3C(C)=O)C(C)C)c1 (stereo unspecified)	none
COc1ccc(OC)c(NS(=O)(=O)c2ccc3c(c2)CCC(=O)N3)c1	none
O=C(Cc1ccc(-n2cccc2)cc1)NCc1cccs1	none
COc1cc(N2C(=O)NC3CC2(C)Oc2ccccc23)cc(OC)c1OC (stereo unspecified)	none
CC(=O)c1ccc(N2CCN(C(=O)c3cc4c(-c5ccccc5F)nn(C)c4s3)CC2)cc1	none
CC(CCc1ccco1)NC(=O)c1cc2c(-c3ccccc3F)nn(C)c2s1 (stereo unspecified)	S aureus QS inh 61
Cc1ccc(S(=O)(=O)c2c(C)nn(C(C)(C)C)c2OC(=O)c2ccco2)cc1	none
CC1CCCCN1C(=O)CSc1nnc(-c2ccc(Cl)s2)o1 (stereo unspecified)	none
O=C(NCCN1CCN(c2ccccc2)CC1)c1cccn2c(=O)c3ccccc3nc12	S aureus QS inh 80
CCOC(=O)c1ccc(CNC(=O)c2cc3cccc(OC)c3oc2=O)o1	none
Cc1ccc(S(=O)(=O)c2c(C)nn(C(C)(C)C)c2OC(=O)c2ccc(Br)o2)cc1	S aureus QS inh 52
O=C(CSc1nnc(-c2ccco2)n1CC1CCCO1)N1CCCCC1 (stereo unspecified)	none
Cn1cccc1Cc1nnc(SCC(=O)Nc2ccc(F)cc2)n1-c1ccc(F)cc1	none
Cc1nccc2[nH]c(=O)c(C(=O)NC3CCN(Cc4ccccc4)CC3)cc12	none
O=C(NCc1ccccc1)c1cnc2n(c1=O)CCS2	none
Cn1cccc1Cc1nnc(SCC(=O)Nc2ccccc2)n1-c1ccc(F)cc1	S aureus QS inh 61
Cc1nnc(SCC(=O)Nc2ccc(Br)cn2)[nH]c1=O	none
CCCN(CCC)S(=O)(=O)c1cc(Br)cc2c1N(C(=O)CC)CC2	none
Cc1ccc2nsnc2c1S(=O)(=O)N1CCN(Cc2ccc3c(c2)OCO3)CC1	none
NC1(N)OC(CN2C(=O)c3ccccc3C2=O)CS1 (stereo unspecified)	none
CN(C)c1ccc(/C=C/C(O)=C2/C(=O)N(C)C3(C)CC2c2ccccc2O3)cc1 (stereo unspecified)	26S disassembly 85
CCc1c(C)nc(SCC(=O)Nc2ccc(Br)cc2)[nH]c1=O	S aureus QS inh 80
CCOc1ccc(/C=c2\sc3nc(-c4ccco4)nn3c2=O)cc1OCC	26S disassembly 42
CC(C)N(C(=O)N1CCC(c2nc(-c3ccncc3)no2)CC1)C(C)C	none
O=C(NCCCc1ccccc1)c1cnc2n(c1=O)CCS2	S aureus QS inh 56
CC(=O)Oc1c(S(=O)(=O)c2ccc(C)cc2)c(C)nn1C(C)(C)C	S aureus QS inh 78
COc1ccccc1/C=c1\sc2nc(-c3ccco3)nn2c1=O	none
Cn1c(=O)n(CCc2ccccc2)c(=O)c2c1nc1n2CCN1Cc1ccco1	S aureus QS inh 96
CC1(C)N=C(c2ccc(Cl)cc2)C(=O)N1	none
O=C(CN1CCN(Cc2ccccc2)C1=O)NCc1ccc(Cl)cc1	none
CCN(CC)CCCN1C(=O)C(O)=C(C(C)=O)C1c1ccc(OC)cc1OC (stereo unspecified)	none
Cc1oc(-c2ccccc2F)nc1CN1CCC(C(=O)NCCC2=CCCCC2)CC1	none
Cn1c(C(=O)N2CCN(c3ccc(Cl)cc3)CC2)cc2c(=O)n(C)c3ccccc3c21	none
O=C(NCCN1CCN(c2ccccc2F)CC1)c1cccn2c(=O)c3ccccc3nc12	none
O=C(CN1CCN(Cc2ccc(Cl)cc2)C1=O)NCCN1CCCC1	26S disassembly 49
COc1ccc(CNC(=O)c2cc(C3CC3)on2)cc1	none
